# For some assays here: Entries with a potency or affinity are not part of this list.
# Assays:
# Design in all cases: scale not given: direction of the effect not stated beside the values
# [1] = biological target: Protein translocase subunit SecA (Escherichia coli (strain K12)) (UniProt P10408); test: Assay to Identify E. coli SecA ATPase Inhibitors; format: functional; details: 30 µM
# [2] = biological target: T1, Ubiquitin-activating enzyme e1, putative (Leishmania donovani (strain BPK282A1)) (UniProt E9BSI1); test: Leishmania donovani Ubiquitin Activating Enzyme (LdE1); format: functional; details: 30 µM
# T1 sequence (whole entry): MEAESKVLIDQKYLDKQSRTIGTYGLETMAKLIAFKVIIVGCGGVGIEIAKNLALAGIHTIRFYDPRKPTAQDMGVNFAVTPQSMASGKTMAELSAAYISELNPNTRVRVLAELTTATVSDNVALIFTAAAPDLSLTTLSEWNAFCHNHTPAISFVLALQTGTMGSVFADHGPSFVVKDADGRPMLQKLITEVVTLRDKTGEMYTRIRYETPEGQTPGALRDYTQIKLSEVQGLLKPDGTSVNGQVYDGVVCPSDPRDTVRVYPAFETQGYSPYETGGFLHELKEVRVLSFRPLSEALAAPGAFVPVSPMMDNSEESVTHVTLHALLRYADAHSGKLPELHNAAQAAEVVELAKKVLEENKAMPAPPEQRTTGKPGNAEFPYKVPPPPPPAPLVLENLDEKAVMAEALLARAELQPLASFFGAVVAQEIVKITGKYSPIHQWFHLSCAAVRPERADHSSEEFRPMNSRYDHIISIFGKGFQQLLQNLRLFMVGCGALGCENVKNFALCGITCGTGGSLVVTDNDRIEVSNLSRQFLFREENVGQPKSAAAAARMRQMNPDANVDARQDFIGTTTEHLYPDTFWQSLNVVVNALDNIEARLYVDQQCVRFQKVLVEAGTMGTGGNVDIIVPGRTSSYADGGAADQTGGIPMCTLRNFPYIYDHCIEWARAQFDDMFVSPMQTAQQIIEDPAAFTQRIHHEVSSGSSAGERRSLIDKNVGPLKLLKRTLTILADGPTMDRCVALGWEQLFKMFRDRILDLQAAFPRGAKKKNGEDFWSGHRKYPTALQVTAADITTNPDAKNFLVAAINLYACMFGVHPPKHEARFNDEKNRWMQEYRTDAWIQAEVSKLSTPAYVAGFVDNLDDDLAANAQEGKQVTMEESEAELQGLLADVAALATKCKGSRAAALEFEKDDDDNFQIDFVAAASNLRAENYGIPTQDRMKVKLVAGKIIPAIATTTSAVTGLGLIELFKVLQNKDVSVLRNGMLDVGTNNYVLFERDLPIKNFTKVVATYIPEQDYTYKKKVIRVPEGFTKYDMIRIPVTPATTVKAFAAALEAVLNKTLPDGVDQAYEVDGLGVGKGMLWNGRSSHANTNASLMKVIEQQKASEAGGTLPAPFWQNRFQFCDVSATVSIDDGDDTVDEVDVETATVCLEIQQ
# [3] = biological target: AMP-activated protein kinase, AMPK (Homo sapiens) (UniProt P54646+O43741+P54619+Q9UGJ0+Q9Y478+Q13131+Q9UGI9); test: AMP-dependent Kinase enzyme assay. An in vitro enzyme assay that detects ADP turnover that is directly proportional to AMPK activity. This uses naive AMPK that is activated during the assay with MK-8722; format: functional; details: 30 µM
# [4] = biological target: Sialic acid-binding Ig-like lectin 9 (Homo sapiens) (UniProt Q9Y336); test: Hs-Siglec9 ALPHAscreen SOP 20170721; details: 10 µM
# Sequence of Sialic acid-binding Ig-like lectin 9 (Homo sapiens) (Q9Y336 whole entry): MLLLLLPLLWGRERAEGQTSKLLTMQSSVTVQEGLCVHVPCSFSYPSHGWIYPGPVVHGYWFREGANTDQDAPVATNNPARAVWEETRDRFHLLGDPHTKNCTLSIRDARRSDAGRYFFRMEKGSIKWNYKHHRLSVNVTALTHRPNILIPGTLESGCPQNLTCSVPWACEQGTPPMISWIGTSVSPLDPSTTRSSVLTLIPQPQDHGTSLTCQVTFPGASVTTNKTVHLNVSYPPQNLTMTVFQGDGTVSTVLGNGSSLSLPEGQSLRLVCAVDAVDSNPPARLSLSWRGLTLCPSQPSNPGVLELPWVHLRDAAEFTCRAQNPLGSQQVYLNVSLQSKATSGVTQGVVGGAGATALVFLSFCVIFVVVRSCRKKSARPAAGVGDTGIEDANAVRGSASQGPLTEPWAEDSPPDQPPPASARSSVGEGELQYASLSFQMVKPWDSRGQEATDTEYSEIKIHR
# Trypanosoma cruzi = test: Trypanosoma cruzi phosphomannomutase and mannose-1-phosphate guanylyltransferase assay; format: functional; details: 10 µM
# [5] = biological target: T2, Arginase-2, mitochondrial (Homo sapiens) (UniProt P78540); test: in vitro enzyme assay to detect the production of urea directly proportional to the activity of Arginase II; format: functional; details: 33.3 µM; further: in the data most compounds retested in dose-response had high values
# T2 sequence (whole entry): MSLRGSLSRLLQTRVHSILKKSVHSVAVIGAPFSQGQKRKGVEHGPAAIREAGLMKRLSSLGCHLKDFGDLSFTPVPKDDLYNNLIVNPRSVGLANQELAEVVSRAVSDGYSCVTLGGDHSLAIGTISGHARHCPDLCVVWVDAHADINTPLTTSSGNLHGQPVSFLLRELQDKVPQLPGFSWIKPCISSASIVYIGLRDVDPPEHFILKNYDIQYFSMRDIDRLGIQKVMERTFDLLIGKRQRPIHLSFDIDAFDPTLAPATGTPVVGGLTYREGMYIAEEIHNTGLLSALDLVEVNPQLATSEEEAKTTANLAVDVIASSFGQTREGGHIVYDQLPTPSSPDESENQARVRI
# [6] = biological target: T3, Proteasome subunit beta (Trypanosoma cruzi) (UniProt O96673); test: Trypanosoma cruzi proteasome chymotrypsin-like activity (TcProtChymo) assay.; further: in the data most compounds retested in dose-response had high values; format: functional; details: 9.37 µM
# T3 sequence (whole entry): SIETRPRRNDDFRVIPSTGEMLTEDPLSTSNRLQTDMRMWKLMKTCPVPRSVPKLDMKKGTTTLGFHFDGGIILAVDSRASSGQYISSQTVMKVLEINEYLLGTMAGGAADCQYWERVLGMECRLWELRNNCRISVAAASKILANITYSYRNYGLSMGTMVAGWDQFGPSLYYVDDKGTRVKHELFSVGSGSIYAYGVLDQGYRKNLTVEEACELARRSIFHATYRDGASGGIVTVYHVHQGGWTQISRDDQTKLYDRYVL
# Homo sapiens = organism: Homo sapiens; test: To identify inhibition of the IFN signalling (Jak-Stat) pathway via expression of an eGFP reporter gene under the control of an IFN-stimulated response element (ISRE) containing MxA promoter.; format: functional; details: 30 µM
# [7] = biological target: T4, Tyrosyl-tRNA synthetase, putative (Trypanosoma cruzi (strain CL Brener)) (UniProt Q4DSP6); test: Trypanosoma cruzi tyrosyl tRNA synthetase (TcYRS) _High Tyrosine SOP; format: functional; details: 30 µM; further: in the data most compounds retested in dose-response had high values
# T4 sequence (whole entry): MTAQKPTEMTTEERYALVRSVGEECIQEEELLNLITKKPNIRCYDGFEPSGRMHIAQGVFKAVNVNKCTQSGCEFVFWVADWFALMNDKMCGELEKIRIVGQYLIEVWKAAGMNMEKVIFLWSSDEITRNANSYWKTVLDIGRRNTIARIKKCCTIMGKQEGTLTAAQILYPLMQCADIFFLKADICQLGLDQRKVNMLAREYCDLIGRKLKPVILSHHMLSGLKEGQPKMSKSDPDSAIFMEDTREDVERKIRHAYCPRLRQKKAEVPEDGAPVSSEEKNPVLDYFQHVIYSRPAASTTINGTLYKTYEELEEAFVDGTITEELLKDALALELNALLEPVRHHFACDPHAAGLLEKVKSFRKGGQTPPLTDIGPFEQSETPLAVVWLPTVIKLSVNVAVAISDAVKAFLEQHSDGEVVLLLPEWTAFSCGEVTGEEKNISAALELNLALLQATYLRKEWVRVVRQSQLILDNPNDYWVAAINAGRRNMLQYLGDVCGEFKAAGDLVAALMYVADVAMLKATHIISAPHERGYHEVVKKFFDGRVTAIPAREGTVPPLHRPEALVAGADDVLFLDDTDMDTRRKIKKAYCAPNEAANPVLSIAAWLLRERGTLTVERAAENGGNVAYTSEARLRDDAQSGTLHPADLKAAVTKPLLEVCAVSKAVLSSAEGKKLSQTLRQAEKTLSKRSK
# [8] = biological target: T4, Tyrosyl-tRNA synthetase, putative (Trypanosoma cruzi (strain CL Brener)); test: Trypanosoma cruzi tyrosyl tRNA synthetase (TcYRS) SOP; format: functional; details: 30 µM
# [9] = biological target: Chromo domain-containing protein 1 (Saccharomyces cerevisiae (strain ATCC 204508 / S288c) (Baker's yeast)) (UniProt P32657); test: ScCHD-1 Enzyme Inhibition Assay; format: functional; details: 30 µM; further: in the data most compounds retested in dose-response had high values
# Sequence of Chromo domain-containing protein 1 (Saccharomyces cerevisiae (strain ATCC 204508 / S288c) (Baker's yeast)) (P32657 whole entry, the tested form may be a part): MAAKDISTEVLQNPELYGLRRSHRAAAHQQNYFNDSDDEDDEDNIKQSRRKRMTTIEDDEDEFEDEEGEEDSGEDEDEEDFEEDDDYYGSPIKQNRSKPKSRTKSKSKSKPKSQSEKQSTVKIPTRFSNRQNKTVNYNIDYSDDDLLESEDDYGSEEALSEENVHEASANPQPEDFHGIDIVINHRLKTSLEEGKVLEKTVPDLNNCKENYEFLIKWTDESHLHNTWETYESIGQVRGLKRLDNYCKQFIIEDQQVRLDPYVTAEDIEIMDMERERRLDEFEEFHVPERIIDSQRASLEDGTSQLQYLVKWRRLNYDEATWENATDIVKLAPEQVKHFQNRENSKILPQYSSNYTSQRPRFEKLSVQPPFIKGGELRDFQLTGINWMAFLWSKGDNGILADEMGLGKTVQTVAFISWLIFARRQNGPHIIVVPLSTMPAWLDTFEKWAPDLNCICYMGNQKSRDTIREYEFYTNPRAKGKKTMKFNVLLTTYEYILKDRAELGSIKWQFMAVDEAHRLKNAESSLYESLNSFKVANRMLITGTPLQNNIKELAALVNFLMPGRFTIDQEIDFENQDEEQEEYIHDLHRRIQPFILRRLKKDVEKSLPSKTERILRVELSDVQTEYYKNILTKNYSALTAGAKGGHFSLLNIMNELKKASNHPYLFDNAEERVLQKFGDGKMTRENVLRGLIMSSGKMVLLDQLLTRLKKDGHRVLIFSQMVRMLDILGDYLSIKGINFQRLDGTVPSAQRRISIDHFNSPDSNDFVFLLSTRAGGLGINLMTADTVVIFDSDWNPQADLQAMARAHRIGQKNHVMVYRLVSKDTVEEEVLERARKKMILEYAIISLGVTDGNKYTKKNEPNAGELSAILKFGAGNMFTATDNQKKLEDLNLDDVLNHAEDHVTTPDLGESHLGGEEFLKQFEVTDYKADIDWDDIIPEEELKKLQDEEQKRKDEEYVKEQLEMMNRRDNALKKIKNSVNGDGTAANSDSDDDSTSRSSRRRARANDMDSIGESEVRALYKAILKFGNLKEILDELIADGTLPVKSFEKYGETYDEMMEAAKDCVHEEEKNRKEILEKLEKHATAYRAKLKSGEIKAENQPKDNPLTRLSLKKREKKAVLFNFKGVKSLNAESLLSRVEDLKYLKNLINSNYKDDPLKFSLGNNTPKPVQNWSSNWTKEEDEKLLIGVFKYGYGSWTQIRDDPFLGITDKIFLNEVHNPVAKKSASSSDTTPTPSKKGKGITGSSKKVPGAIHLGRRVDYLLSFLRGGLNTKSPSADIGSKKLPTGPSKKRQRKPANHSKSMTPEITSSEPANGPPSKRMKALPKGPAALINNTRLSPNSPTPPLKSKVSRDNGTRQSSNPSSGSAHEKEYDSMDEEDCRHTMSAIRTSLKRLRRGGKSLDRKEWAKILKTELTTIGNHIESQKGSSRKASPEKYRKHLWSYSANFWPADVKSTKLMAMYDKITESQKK
# Sequence of Protein translocase subunit SecA (Escherichia coli (strain K12)) (P10408 whole entry): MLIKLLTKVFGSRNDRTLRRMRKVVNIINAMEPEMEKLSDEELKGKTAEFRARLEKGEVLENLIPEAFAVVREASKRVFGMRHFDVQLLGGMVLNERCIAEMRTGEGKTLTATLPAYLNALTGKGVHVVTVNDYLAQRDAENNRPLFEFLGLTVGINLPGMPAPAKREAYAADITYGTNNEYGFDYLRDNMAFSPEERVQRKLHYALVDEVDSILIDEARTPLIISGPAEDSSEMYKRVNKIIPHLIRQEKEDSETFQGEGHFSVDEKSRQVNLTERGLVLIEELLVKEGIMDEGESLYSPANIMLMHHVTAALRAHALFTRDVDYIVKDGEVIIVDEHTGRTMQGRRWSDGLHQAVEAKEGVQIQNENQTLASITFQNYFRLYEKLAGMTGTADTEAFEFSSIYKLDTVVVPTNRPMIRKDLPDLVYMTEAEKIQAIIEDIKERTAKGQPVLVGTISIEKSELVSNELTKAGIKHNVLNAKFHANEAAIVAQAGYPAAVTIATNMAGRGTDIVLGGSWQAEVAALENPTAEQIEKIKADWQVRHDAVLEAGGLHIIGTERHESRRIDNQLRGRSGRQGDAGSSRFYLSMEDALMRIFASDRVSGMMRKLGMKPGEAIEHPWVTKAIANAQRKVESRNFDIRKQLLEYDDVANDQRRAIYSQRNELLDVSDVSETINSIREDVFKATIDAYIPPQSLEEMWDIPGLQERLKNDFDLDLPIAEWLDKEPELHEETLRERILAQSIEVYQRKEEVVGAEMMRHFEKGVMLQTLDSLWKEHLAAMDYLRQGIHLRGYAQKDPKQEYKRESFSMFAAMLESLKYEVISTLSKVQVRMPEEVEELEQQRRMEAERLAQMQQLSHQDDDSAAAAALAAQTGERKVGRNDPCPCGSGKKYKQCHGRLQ
Compound,Percent Effect [1],Percent Effect [2],Percent Effect [3],Percent Effect [4],Percent Effect (Trypanosoma cruzi),Percent Effect [5],Percent Effect [6],Percent Effect (Homo sapiens),Percent Effect [7],Percent Effect [8],Percent Effect [9]
CN(Cc1cc(-c2ccccc2)no1)C1CCCN(c2cccnn2)C1 (configuration not stated),-6.51%,-20.8%,0.498%,15.7%,-3.93%,-3.2%,2.37%,7.74%,15.5%,14.6%,18.5%
Cc1nnc(CN2CCN(CCOc3ccccc3C#N)CC2)n1C,-5%,13.2%,-7.44%,8.94%,5.7%,1.44%,7.87%,5.78%,3.45%,16.1%,-3.26%
CC(C)c1noc(CN2CCN(C(=O)c3ccccc3F)CC2)n1,-4.33%,13.5%,-4.45%,3.5%,-2.32%,-3.88%,6.82%,23.6%,7.92%,18.3%,0.419%
Cc1ccc(-c2nc(CN3CCOC(Cn4cccn4)C3)cs2)o1 (configuration not stated),0.91%,2.7%,-3.73%,5.65%,7.14%,0.476%,12.4%,4.23%,2.65%,9.76%,0.401%
Cc1cccc(N2CCN(CCCNC(=O)c3nccn3C)CC2)c1,-2.68%,5.41%,-5.72%,-1.22%,4.49%,38.3%,12.9%,7.26%,11.9%,18.3%,-2.27%
COCCO[C@H]1CCN(C(=O)c2ccc[nH]2)[C@H]1Cc1ccncc1,-5.53%,0%,12.9%,1.19%,-3.74%,-2.1%,2.73%,-2.22%,3.19%,6.41%,0.525%
Cc1cc(C)cc(-c2cccc(CC3(C(=O)O)CCOCC3)c2)c1,-0.147%,4.05%,37.7%,5.76%,-8.1%,-9.05%,15.1%,31.5%,-26.9%,-45.5%,-6.99%
Cc1ccc2c(c1)OCCCC2NCc1nnc2n1CCCCC2 (configuration not stated),-3.75%,2.7%,-4.22%,17.1%,5.57%,2.23%,0.772%,-5.39%,-15.1%,6.17%,-11.7%
CN(C)C(=O)N1CCc2c(CNc3ncccn3)cncc2C1,-2.85%,0%,-1%,7.13%,1.35%,-23.8%,1.88%,-4.02%,6.25%,7.5%,-2.6%
O=S(=O)(C1CC1)N1CCO[C@H]2[C@H](OCC3CCCC3)CC[C@@H]21,-4.67%,0%,1.22%,-1.17%,4.83%,-45.7%,2.05%,-5.99%,0%,5%,-4.13%
CCOc1nnc(CN(C)CC2CCCN2c2cccnn2)s1 (configuration not stated),-2.36%,7.89%,-1.61%,-2.87%,3.41%,-8.28%,20.2%,-2.35%,3.19%,10.4%,-4.84%
CN(C)C(=O)CCCNC(=O)C(c1cccc(F)c1)N(C)C (configuration not stated),0.633%,13.5%,-10.5%,5.14%,5.41%,-1.43%,11.7%,24.9%,10.1%,12.2%,-1.94%
CCN(CC)CCNC(=O)c1ccn(COc2cc(C)cc(C)c2)n1,-1.61%,9.33%,0.388%,2.31%,-0.197%,-8.28%,21.4%,0.95%,6.35%,15.4%,-9.92%
COCCNC(=O)c1ccc(C)c(-n2cccc2)c1,2.25%,13.2%,4.41%,-4.12%,-3.8%,-2.37%,14.3%,-4.52%,7.45%,7.79%,-3.58%
CC(C)CN1C(=O)C2(CCN(Cc3nccs3)C2)c2ccccc21 (configuration not stated),-1.96%,5.41%,-2.39%,1.8%,-5.08%,5%,16.1%,37.2%,3.96%,3.66%,-5.7%
CC(C)c1nc2n(n1)CC(NCc1nnnn1C1CC1)CC2 (configuration not stated),-2.7%,32.4%,-23.1%,6.96%,3.87%,-15.6%,7.39%,9.98%,4.43%,18.5%,-10.6%
COCC(=O)N1CCC(c2cccc(Cc3ccc(F)cc3)n2)CC1,0.623%,9.46%,7.38%,-1.91%,-6.13%,3.94%,5.15%,22.7%,2.15%,11.7%,-12.4%
CS(=O)(=O)N1CCc2nc(NC(=O)Nc3c(F)cccc3F)sc2C1,-4.94%,-11%,-0.62%,-0.122%,-5.49%,0%,4.97%,1.79%,4.3%,12.5%,1.62%
Cc1nnc(CN2CCCC(c3cc(C(N)=O)[nH]n3)C2)o1 (configuration not stated),-3.02%,-5.41%,0.969%,11.5%,-1.23%,0%,-2.34%,2.07%,-1.48%,-1.24%,1.61%
CCn1ncc2c1CCCC2NCC1=Cc2ccccc2OC1 (configuration not stated),-4.51%,3.8%,4.34%,0.918%,1.95%,-7.1%,10.1%,13.4%,4.17%,7.59%,-2%
O=C(c1ccsc1)N1CCc2c(COCc3ccncc3)cncc2C1,0.395%,-8.22%,0.499%,1.44%,-0.397%,1.2%,10%,3.9%,3.12%,3.7%,-0.158%
CCN(Cc1nc2c(cnn2C)c(=O)[nH]1)Cc1cccs1,-4.13%,15.6%,-1.29%,-13.1%,4.6%,-10.3%,15.3%,-0.846%,7.62%,25.9%,-21.1%
